The panel holds about 83,000 compounds, 20% with a hit somewhere; the sample as a whole holds those more often.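 Assay: single dose, 48 h. Readout: percent growth (0 = no net growth; negative = cell death). Active: <10.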 Calls of active or inactive are those of the source.
Experiments:
Experiment in all cases: NCI-60 one-dose screen, 48 h (100 = growth as untreated, 0 = no growth, -100 = all killed)
T-47D breast = settings: 10 µM unless noted
BT-549 breast = system: BT-549 breast
MDA-MB-435 melanoma = system: MDA-MB-435 melanoma
SW-620 colon = system: SW-620 colon
HCT-116 colon = system: HCT-116 colon
HCC-2998 colon = system: HCC-2998 colon
KM12 colon = system: KM12 colon
MDA-MB-468 breast = system: MDA-MB-468 breast
MCF7 breast = settings: 10 µM unless noted

Measured: growth

O=C(N/N=C/c1c[nH]c2ccccc12)Nc1ccc(F)c(Cl)c1
inactive: T-47D breast 34% | BT-549 breast; 10 µM unless noted 18.5% | SW-620 colon; 10 µM unless noted 41.3% | HCT-116 colon; 10 µM unless noted 25.5%
active: MDA-MB-435 melanoma; 10 µM unless noted 0.865% | HCC-2998 colon; 10 µM unless noted 3.69% | KM12 colon; 10 µM unless noted -14.7% | MDA-MB-468 breast; 10 µM unless noted -1.93%

OCCn1cc(-c2nc3ccc4[nH]ncc4c3c3c2CCCC3)cn1
active: MDA-MB-468 breast; 10 µM unless noted 3.83%
inactive: T-47D breast 43.5% | BT-549 breast; 10 µM unless noted 30.5% | MDA-MB-435 melanoma; 10 µM unless noted 12.4% | SW-620 colon; 10 µM unless noted 21.6% | HCT-116 colon; 10 µM unless noted 24% | HCC-2998 colon; 10 µM unless noted 54% | KM12 colon; 10 µM unless noted 18.8%

CN1CCc2c(sc3ncnc(N/N=C/c4cccc(Cl)c4Cl)c23)C1
active: T-47D breast -6.02% | SW-620 colon; 10 µM unless noted -36.9% | HCT-116 colon; 10 µM unless noted -82.8% | HCC-2998 colon; 10 µM unless noted 6.03%
inactive: BT-549 breast; 10 µM unless noted 63.3% | MDA-MB-435 melanoma; 10 µM unless noted 39.3% | KM12 colon; 10 µM unless noted 88% | MDA-MB-468 breast; 10 µM unless noted 33.2%

COc1cccc(NC(=O)c2ccc(NC(=O)CCl)s2)c1
inactive: T-47D breast 26.2% | BT-549 breast; 10 µM unless noted 27.2% | HCC-2998 colon; 10 µM unless noted 80.6% | KM12 colon; 10 µM unless noted 42.4%
active: MDA-MB-435 melanoma; 10 µM unless noted 2.66% | SW-620 colon; 10 µM unless noted 3.86% | HCT-116 colon; 10 µM unless noted -27.4% | MDA-MB-468 breast; 10 µM unless noted -14.7%

COc1ccc2ccccc2c1/C=C1\SC(=Nc2ccc(O)cc2)NC1=O
active: BT-549 breast; 10 µM unless noted -22.6% | HCT-116 colon; 10 µM unless noted 2.32% | HCC-2998 colon; 10 µM unless noted -0.301% | MDA-MB-468 breast; 10 µM unless noted -34.7%
inactive: T-47D breast 36.4% | MDA-MB-435 melanoma; 10 µM unless noted 10.9% | SW-620 colon; 10 µM unless noted 35.4% | KM12 colon; 10 µM unless noted 17.3%

C/C(=N\Nc1ccc(C(=O)O)cc1)c1cnn(-c2cc(=O)[nH]c3ccc(C)cc23)c1C
inactive: T-47D breast 98.9% | BT-549 breast; 10 µM unless noted 88.4% | MDA-MB-435 melanoma; 10 µM unless noted 101% | SW-620 colon; 10 µM unless noted 110% | MCF7 breast 90.4% | HCT-116 colon; 10 µM unless noted 95.2% | HCC-2998 colon; 10 µM unless noted 108% | KM12 colon; 10 µM unless noted 99.9% | MDA-MB-468 breast; 10 µM unless noted 83.2%

O=C1Nc2cc(-c3ccc(NS(=O)(=O)c4ccc([N+](=O)[O-])cc4)cc3)ccc2/C1=C/c1ccc[nH]1
inactive: T-47D breast 15.9% | HCC-2998 colon; 10 µM unless noted 32.2% | KM12 colon; 10 µM unless noted 27.5%
active: BT-549 breast; 10 µM unless noted -23% | MDA-MB-435 melanoma; 10 µM unless noted 1.34% | SW-620 colon; 10 µM unless noted 6.1% | MCF7 breast -23.6% | HCT-116 colon; 10 µM unless noted -48.6% | MDA-MB-468 breast; 10 µM unless noted -29.6%

CC[C@@]12CC(C(=O)OC)=C3Nc4cc5c(cc4[C@@]34CCN(C[C@H]3O[C@H]31)[C@@H]24)[C@@H]1[C@H](O5)[C@@H](O)[C@@]2(CC)CC(C(=O)OC)=C3Nc4cc(O)ccc4[C@@]34CCN1[C@@H]24
active: T-47D breast -37.5% | BT-549 breast; 10 µM unless noted -87.6% | MDA-MB-435 melanoma; 10 µM unless noted -54.3% | SW-620 colon; 10 µM unless noted -71.1% | MCF7 breast -56.8% | HCT-116 colon; 10 µM unless noted -50.4% | HCC-2998 colon; 10 µM unless noted -85.4% | KM12 colon; 10 µM unless noted -46.6% | MDA-MB-468 breast; 10 µM unless noted -78.5%

CC/C(=C(/c1ccc(O)cc1)c1ccc(OCCN(C)C(=O)COCCOCCNC(=O)c2ccc3c(c2)CN([C@@H]2CCC(=O)NC2=O)C3=O)cc1)c1ccccc1
inactive: BT-549 breast; 10 µM 43.1% | MDA-MB-435 melanoma; 1 µM 101% | MDA-MB-435 melanoma; 10 µM 97% | SW-620 colon; 1 µM 81.5% | SW-620 colon; 10 µM 60.6% | HCT-116 colon; 1 µM 97.9% | HCT-116 colon; 10 µM 102% | HCC-2998 colon; 1 µM 97.6% | HCC-2998 colon; 10 µM 82.8% | KM12 colon; 1 µM 98.9% | KM12 colon; 10 µM 95.5%
active: BT-549 breast; 1 µM 5.04% | MDA-MB-468 breast; 1 µM 5.9% | MDA-MB-468 breast; 10 µM -23.9%

Clc1ccccc1Nc1nnc(-c2c[nH]c3ccccc23)o1
inactive: T-47D breast 27.3% | BT-549 breast; 10 µM unless noted 25.1% | SW-620 colon; 10 µM unless noted 29% | KM12 colon; 10 µM unless noted 15%
active: MDA-MB-435 melanoma; 10 µM unless noted -44.2% | HCT-116 colon; 10 µM unless noted 8.25% | HCC-2998 colon; 10 µM unless noted 6.55% | MDA-MB-468 breast; 10 µM unless noted -22.5%

Nc1cc(-c2c[nH]c3ccc(F)cc23)nc2cc(-c3c[nH]c4ccccc34)nn12
active: MDA-MB-435 melanoma; 10 µM unless noted 4.81% | SW-620 colon; 10 µM unless noted -66.1% | MCF7 breast -22.9% | HCT-116 colon; 10 µM unless noted -41.8% | HCC-2998 colon; 10 µM unless noted -59.2% | KM12 colon; 10 µM unless noted -54.1% | MDA-MB-468 breast; 10 µM unless noted -18.9%
inactive: T-47D breast 18.3%

N/C(=N\c1nc2ccccc2s1)NC(=O)Nc1ccccc1[N+](=O)[O-]
active: MDA-MB-435 melanoma; 10 µM unless noted -45.1% | HCT-116 colon; 10 µM unless noted 0.0336% | HCC-2998 colon; 10 µM unless noted 8.25% | KM12 colon; 10 µM unless noted 1.31% | MDA-MB-468 breast; 10 µM unless noted -0.807%
inactive: T-47D breast 34.1% | BT-549 breast; 10 µM unless noted 10.5% | SW-620 colon; 10 µM unless noted 31%

Cn1cc(-c2cc3nc(-c4cn(C)c5ncc(Br)cc45)cc(N)n3n2)c2cc(F)ccc21
inactive: BT-549 breast; 10 µM unless noted 44.9% | MDA-MB-435 melanoma; 10 µM unless noted 39.8% | SW-620 colon; 10 µM unless noted 26.6% | KM12 colon; 10 µM unless noted 19.1%
active: T-47D breast 2.75% | HCT-116 colon; 10 µM unless noted -44.1% | HCC-2998 colon; 10 µM unless noted -14.5% | MDA-MB-468 breast; 10 µM unless noted -47.4%

O=C(Cc1c(-c2ccccc2[N+](=O)[O-])n(-c2ncnc3c2c(-c2ccccc2)c(-c2ccccc2)n3Cc2ccccc2)[nH]c1=O)c1ccc(Cl)c(Cl)c1
inactive: SW-620 colon; 10 µM unless noted 31.3% | HCT-116 colon; 10 µM unless noted 13.7% | HCC-2998 colon; 10 µM unless noted 24.9% | KM12 colon; 10 µM unless noted 15.7%
active: T-47D breast 6.14% | BT-549 breast; 10 µM unless noted -17.2% | MDA-MB-435 melanoma; 10 µM unless noted 2.32% | MDA-MB-468 breast; 10 µM unless noted -23.5%
